The whole screen tested about 16,000 compounds, of which about 5,700 (36%) were called active. Inconclusive results (about 24%) are left out. Calls come from the whole dose curve; as a rule, active = well fitted curve in the direction sought with a large enough effect; inconclusive = small, poorly fitted or top-dose-only effect, or effect the other way; inactive = no such curve, though single readings can be large or run the other way. This is one part of the list.
% is set by controls: 0 for no effect and ±100 for the full control effect.

This assay deals with Cytochrome P450 1A2 (Homo sapiens) (UniProt P05177). Put plainly: Cytochrome panel assay with activity outcomes. The note with it: recombinant CYP, pro-luciferin dealkylation, luminescence, p450-cyp1a2; series mostly up to 57.1 µM; activity, negative = inhibition: at the top concentration.
Cytochrome P450 1A2 (Homo sapiens), sequence (P05177 whole entry, looked up): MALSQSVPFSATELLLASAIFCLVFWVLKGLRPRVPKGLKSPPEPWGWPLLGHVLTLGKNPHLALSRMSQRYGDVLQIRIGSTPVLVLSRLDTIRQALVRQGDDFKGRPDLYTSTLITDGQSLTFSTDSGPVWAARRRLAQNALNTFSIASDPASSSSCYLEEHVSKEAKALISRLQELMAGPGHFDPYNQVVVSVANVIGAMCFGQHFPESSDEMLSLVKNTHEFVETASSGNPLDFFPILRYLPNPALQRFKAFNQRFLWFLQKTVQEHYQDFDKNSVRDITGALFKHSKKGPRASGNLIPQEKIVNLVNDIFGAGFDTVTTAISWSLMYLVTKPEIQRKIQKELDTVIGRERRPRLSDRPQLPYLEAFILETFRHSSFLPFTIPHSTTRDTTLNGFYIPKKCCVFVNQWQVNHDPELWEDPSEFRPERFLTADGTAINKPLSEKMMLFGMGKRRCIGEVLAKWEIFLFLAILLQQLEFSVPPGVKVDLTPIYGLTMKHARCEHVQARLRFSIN
As a reminder, the AC50 is the midpoint of the concentration-response curve, whichever way the signal moves. In the case of `Cc1cnc(CNc2ncnc3ccc(-c4ccccc4C)cc23)cn1`, the AC50 was 6.31 µM (active). As for `N[C@H](C(=O)O)c1ccc(C(=O)O)cc1`, the “activity, negative = inhibition” value was -18.9% (inactive). `CC1CC(OCC(O)CN2CCN(Cc3ccccc3)CC2)CC(C)(C)C1` (configuration not stated): the “activity, negative = inhibition” value was 3.43% (inactive). For `CC(=O)N1CCC2(CC1)CCN(C(c1ccccc1)c1ccccc1)CC2`, the “activity, negative = inhibition” value was -3.22% (inactive). Still for that read-out and setting: the value for `C/C(CCN1CCc2nc(-c3ccccc3)c(-c3ccccc3)cc2C1)=N\O[C@@H](C)c1cc(-c2c(C)cc(C)cc2C)no1` was 9.44% [at 11.4 µM] (inactive); that for `Cn1c(=O)c2[nH]c(CCS)nc2n(C)c1=O` was -15.3% [at 11.4 µM] (inactive). On to `CC(C)N(CC(=O)O)CC(=O)O`, for which the activity, negative = inhibition was -20.9% [at 11.4 µM] (inactive). Same read-out and setting: the value for `C[C@@]1(C(NC(=O)Cc2ccc(C(F)(F)F)cc2)c2ccc(-c3ccccc3)cc2)C[C@H]1C1CCCCC1` (some centres not stated) was 11% (inactive).

`Nc1ncnc2c1ncn2C[C@@H](O)C(=O)O`: the activity, negative = inhibition was -12.5% [at 11.4 µM] (inactive).

Consider `CN(C)c1ncc2ncc(=O)n(C3CC3)c2n1`, for which the AC50 was 3.16 µM (active).

With `Cc1nn(-c2ccc(F)cc2)c(Cl)c1/C=C(\CCC(=O)O)c1nc2ccccc2s1`, the “activity, negative = inhibition” value was -0.314% (inactive). With `NS(=O)(=O)c1cc(C(=O)O)c(O)c2ccccc12`, the activity, negative = inhibition is -19.2% [at 11.4 µM] (inactive). In the case of `CNC(=O)c1cc2c(cn1)[nH]c1ccccc12`, the AC50 is 0.0501 µM (active). `CCc1ccc2c(-c3cccc(Cl)c3)nc(=O)n(CC)c2n1`: the AC50 is 0.126 µM (active).

For the compound `COc1ccc(Oc2c(C=O)c3ccccc3n2C)cc1`, the AC50 is 14.1 µM (active). Turning to `COc1ccc2c(c1)c(CC(=O)OCC(=O)O)c(C)n2C(=O)c1ccc(Cl)cc1`, the activity, negative = inhibition was -15.1% [at 25.6 µM] (inactive).

For `COc1ccc2nc(NC(=O)CSc3nnc(C)s3)sc2c1`, the AC50 was 2.82 µM (active). With `CN(CC[C@@H](Oc1ccc(-c2ccccc2)cc1)c1ccc(F)cc1)CC(=O)O`, the “activity, negative = inhibition” value was -21% (inactive). Take `Clc1cccc(Nc2nnc(-c3ccccc3)c3ccccc23)c1`: the AC50 is 1.26 µM (active). With `O=C(Nc1nnc(C2CC2)s1)C1Cc2ccccc2CN1S(=O)(=O)c1ccccc1F` (configuration not stated), the AC50 was 12.6 µM (active). Consider `CCNc1nc(Sc2ccc(C)cc2)cc(C(F)(F)F)n1`, for which the AC50 was 3.16 µM (active).

Consider `CC(C)CO/N=C1/C[C@@H](O)[C@@H](O)[C@@H]2[C@H]3C(=O)N(c4ccc(F)cc4F)C(=O)[C@@H]3CC[C@H]12`, for which the “activity, negative = inhibition” value is 0.352% [at 11.4 µM] (inactive).

Take `CSc1nsc(SC)c1NC(=O)OCc1ccccc1`: the half-maximal activity concentration (AC50) was 10 µM (active).

Regarding `O=C(c1cccc(F)c1)N1CCC[C@@]2(CCN(c3ccccc3)C2)C1`, the “activity, negative = inhibition” value was 0.314% (inactive). As to `CC(C)N(Cc1ccccc1)S(=O)(=O)c1n[nH]c(C(C)(C)C)n1`, the “activity, negative = inhibition” value is 2.16% [at 11.4 µM] (inactive). Turning to `O=C(OCC#CCSc1nnc(-c2cccc3ccccc23)o1)c1ccco1`, the half-maximal activity concentration (AC50) is 0.398 µM (active).

Consider `CCCc1nnc(SCC(=O)N2CCCCC2C)n1CCCOC` (configuration not stated), for which the “activity, negative = inhibition” value was 4.74% (inactive). As to `Cc1cccc(C)c1NC(=O)Nc1ccc(S(N)(=O)=O)cc1`, the activity, negative = inhibition was -10.8% [at 2.29 µM] (inactive). Regarding `CC1=NN(c2ccc(C)cc2C)C(=O)C1C(c1ccccc1)C1C(=O)N(c2ccc(C)cc2C)N=C1C` (configuration not stated), the “activity, negative = inhibition” value is -9.21% (inactive). As for `CC[C@@H]1OC(=O)[C@H](C)[C@H](O[C@@H]2C[C@](C)(OC)[C@H](O)[C@H](C)O2)[C@H](C)[C@H](O[C@@H]2O[C@@H](C)C[C@@H](N(C)C)[C@@H]2O)[C@](C)(O)C[C@H](C)C(=O)[C@H](C)[C@H](O)[C@]1(C)O`, the activity, negative = inhibition was -3.13% [at 25.6 µM] (inactive). In the case of `COCCn1c(=O)cnc2cnc(Nc3ccccc3)nc21`, the AC50 is 1 µM (active). The same measure, in the same setting: the value for `Cc1ccc2cn[nH]c2c1NC(=S)NC(=O)c1ccccc1` was 10 µM (active). On the same count and under the same terms, the value for `CCCCC#Cc1ccccc1CC(=O)Nc1ccccc1` was 2.51 µM (active). With `O=c1c(-c2ccc(F)c(F)c2)nc2cncnc2n1C1CC1`, the AC50 was 0.1 µM (active).

For `COc1ccc(/C=N/OCc2nc3c4c(ncn3n2)Oc2ccc3ccccc3c2C4c2ccccc2)cc1` (configuration not stated), the “activity, negative = inhibition” value is -15% (inactive).

As for `COc1ccc(-n2c(=O)cnc3cnc(N4CCNCC4)nc32)cc1`, the AC50 was 12.6 µM (active). Regarding `CCOC(=O)C(NC(C)=O)C(OC(C)=O)c1cccc(N(CCO)CCO)c1` (configuration not stated), the “activity, negative = inhibition” value was -4.35% (inactive). Same read-out and setting: the value for `CCC1CC(CSc2ncn[nH]2)OC1=O` (configuration not stated) was 0.612% (inactive). As to `FC(F)(F)c1nnc(-c2ccccc2)nc1Sc1ccccc1`, the AC50 is 1.41 µM (active).

Consider `COC(=O)N1CCC2(CC1)CCN(c1cccc(-c3ccccc3)c1)CC2`, for which the “activity, negative = inhibition” value is -8.58% (inactive). The same measure, in the same setting: the value for `C[C@@H]1NC(=O)[C@@H](C)COC(=O)[C@H](C)NC(=O)[C@@H](C)COC1=O` was 0.211% [at 11.4 µM] (inactive). `Cn1c(=O)c2c(nc(N/N=C\c3ccccc3C(=O)O)n2C)n(C)c1=O`: the activity, negative = inhibition is 5.78% [at 11.4 µM] (inactive). Regarding `CCc1nc(N2CCC3(CC2)OCCO3)c2nnn(Cc3ccccc3Cl)c2n1`, the concentration at half-maximal activity (AC50) is 7.08 µM (active). As for `CN(C)CCSCCO`, the “activity, negative = inhibition” value was -14.3% [at 2.29 µM] (inactive). Consider `CN(C)C(=O)c1ccc(-c2ccc3ncnc(N(C)C)c3c2)cc1`, for which the AC50 was 20 µM (active). In the case of `N#CC(c1ccccn1)(c1ncc(C(F)(F)F)cc1Cl)N1CCOCC1` (configuration not stated), the “activity, negative = inhibition” value was 4.97% (inactive). For `c1ccc2c(NC3CC3)nc(-c3ccoc3)nc2c1`, the half-maximal activity concentration (AC50) is 0.316 µM (active). Turning to `CCc1cc2c(NCCO)ncnc2s1`, the AC50 is 6.31 µM (active). `COC(=O)C/C=C\[C@@H](C)[C@@H](/C=N\OC[C@@H](O)COCc1ccco1)OC`: the activity, negative = inhibition was -1.53% [at 11.4 µM] (inactive). In the case of `Oc1cccnc1CN1CCCCC1`, the activity, negative = inhibition is -14.4% [at 11.4 µM] (inactive). Still for that read-out and setting: the value for `Nc1ccc(S(=O)(=O)NC(=O)c2ccccc2)cc1` was -3.88% [at 25.6 µM] (inactive); that for `Cn1c(=O)c2[nH]c(CSCc3ccccc3)nc2n(C)c1=O` was -15.4% [at 2.29 µM] (inactive); that for `Cc1cc(C)c(NC(=O)C[C@H](CC(=O)O)c2cccc3ccccc23)c(C(=O)N2CCC3(CCCC3)CC2)c1` was 2.66% (inactive). Take `O=C(O)CCNc1ccccc1C(=O)O`: the activity, negative = inhibition was -11.9% [at 11.4 µM] (inactive). On to `COC(=O)c1cnn(C(=O)c2ccccc2Br)c1N`, for which the AC50 is 8.91 µM (active). The same measure, in the same setting: the value for `CCCOc1ccccc1-c1nc2n[nH]nc2c(=O)[nH]1` was 3.98 µM (active); that for `O=C(c1ccc(COc2ccc(F)cc2)o1)n1cccn1` was 10 µM (active); that for `Cc1ccccc1NC(=O)C(C)c1cccc(C(=O)c2ccccc2)c1` (configuration not stated) was 11.2 µM (active).

Take `Nc1cccc2cnccc12`: the AC50 is 12.6 µM (active). The same measure, in the same setting: the value for `COc1ccc2[nH]cc(CCNc3cc(-c4cccnc4)ncn3)c2c1` was 3.16 µM (active). As to `c1ccc2nc(-c3ccncc3)ccc2c1`, the AC50 was 1 µM (active). Same read-out and setting: the value for `CC(=O)c1cnc2cc(C)nn2c1C` was 22.4 µM (active). On to `CC(NC(=O)CN1CCCC1)C12CC3CC(CC(C3)C1)C2` (configuration not stated), for which the “activity, negative = inhibition” value was -12.1% (inactive). In the case of `NC(=O)NC(=O)CSc1nnc(-c2ccco2)n1Cc1ccccc1`, the “activity, negative = inhibition” value is 3.98% (inactive).

Turning to `O=c1c(-c2cccc(Cl)c2)nc2cncnc2n1C1CC1`, the AC50 was 0.631 µM (active). On the same count and under the same terms, the value for `O=C(c1ccco1)N(CCC(c1ccccc1)c1ccco1)Cc1ccco1` (configuration not stated) was 14.1 µM (active); that for `O=C(CCOc1ccccc1)Nc1ccccc1` was 8.91 µM (active). Still for that read-out and setting: the value for `O=C(COC(=O)c1ccccc1Nc1cccc(C(F)(F)F)c1)NCc1ccco1` was 5.01 µM (active); that for `CCNc1ncc2nc(C)c(=O)n(Cc3cccc(OC)c3)c2n1` was 3.16 µM (active). As to `COc1cccc(NC(=O)CSc2nc3c(c(-c4ccco4)c2C#N)CCCC3)c1`, the “activity, negative = inhibition” value is -1.32% (inactive). On the same count and under the same terms, the value for `O=C(c1cnccn1)N1CCC2(CC1)CN(c1ccccn1)C2` was -12.9% (inactive). Regarding `Cc1ccccc1NC(=O)CSc1nnc(-c2ccccc2)n1-c1ccccc1`, the “activity, negative = inhibition” value is -28.6% (inactive).

For `CCOC(=O)c1[nH]c2ccc(OC)cc2c1NC(=O)c1ccc2c(c1)OCO2`, the AC50 is 2.24 µM (active). For the compound `O=S(=O)(O)c1ccc2cc(N=Nc3cc(S(=O)(=O)O)c4cccnc4c3O)ccc2c1`, the activity, negative = inhibition was -18.8% [at 2.29 µM] (inactive). As for `COc1cccc(-c2ccc3ncnc(N(C)Cc4ccco4)c3c2)c1`, the AC50 is 1.26 µM (active). On to `CC(=O)[C@H]1CC[C@@H]2[C@H]3CC=C4C[C@@H](O)CC[C@]4(C)[C@H]3CC[C@]12C`, for which the activity, negative = inhibition is -9.13% [at 25.6 µM] (inactive). On the same count and under the same terms, the value for `CC(C)(C)c1ccc(OC(=O)Nc2ccc(O)c(C(=O)O)c2)cc1` was 6.5% [at 2.29 µM] (inactive). Regarding `CC(C)OC(=O)C1=C2SCC(=O)N2C(N)=C(C#N)C1`, the AC50 is 1.26 µM (active). For `COC(=O)c1sccc1NC(=O)CN(C)NS(=O)(=O)c1ccc(F)cc1`, the concentration at half-maximal activity (AC50) was 11.2 µM (active). In the case of `C[C@@](N)(Cc1c[nH]c2ccccc12)C(=O)O`, the “activity, negative = inhibition” value was -11.5% [at 11.4 µM] (inactive). For `c1csc(CNc2ccnc(-c3ccc4c(c3)OCO4)n2)c1`, the concentration at half-maximal activity (AC50) is 0.316 µM (active). `Cn1c2c(c(=O)n(C)c1=O)[C@@H]1c3c(ccc4ccccc34)OC[C@@H]1CO2`: the “activity, negative = inhibition” value was -2.25% (inactive). On the same count and under the same terms, the value for `COc1cc2c(cc1OC)-c1cc(=Nc3c(C)cc(C)cc3C)n(C)c(=O)n1CC2` was -18.3% (inactive). Regarding `NCC(=O)Nc1ccccc1`, the AC50 is 2.51 µM (active).

Take `CCCCCCCOC1(c2ccccc2)OC(=O)c2ccccc21` (configuration not stated): the “activity, negative = inhibition” value is -19.2% (inactive). Still for that read-out and setting: the value for `C[C@@H](CCCCC(=O)Nc1ccc(C(F)(F)F)cc1)NCCc1cnc[nH]1` was -20.5% (inactive). For `O=S(Cc1cc(Oc2ccccc2)nc(-c2ccccc2)n1)c1ccccc1` (configuration not stated), the half-maximal activity concentration (AC50) is 2.82 µM (active).

For the origin of these results see PubChem BioAssay AID1851 (National Center for Advancing Translational Sciences (NCATS), 2009).
